# PINK1 expr mod: changes PINK1 expression | PINK1 immunofluorescence, high-content cytometry, 24 h | Potency, µM (highest dose often 76.6 µM), for the others: top-dose activation (PINK1 increase), usual class: activators | AID 624263 | hit rate 0.2% among 410,000; active means well fitted activation curve with a large enough effect; inconclusive means small, poorly fitted or top-dose-only effect; cell line not stated here; further: % of control where 0% means no effect; nearly all actives have a fitted effect of over 65% in size
#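 Stable cell line, 250 cells/well, 12 h attachment; compounds pinned at 5 concentrations, 24 h; CCCP control. Fixed with nuclear dye, primary antibodies 12 h at 10 degrees C, secondary plus cell stain; laser-scanning cytometer read.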
# Apoferritin bind: binds horse apoferritin like a general anesthetic | apoferritin/1-aminoanthracene competitive binding, fluorescence | Potency, µM (top dose mostly 77.5 µM), for the others: at the highest dose activity change, negative = displacement, most hits filed as inhibitors | hit rate 0.074% among 350,000; further: on the % scale 0 is the no-effect control and ±100 the full control effect; nearly all actives have a fitted effect of over 20% in size
# Target sequence (P02791 2-175 limits assumed): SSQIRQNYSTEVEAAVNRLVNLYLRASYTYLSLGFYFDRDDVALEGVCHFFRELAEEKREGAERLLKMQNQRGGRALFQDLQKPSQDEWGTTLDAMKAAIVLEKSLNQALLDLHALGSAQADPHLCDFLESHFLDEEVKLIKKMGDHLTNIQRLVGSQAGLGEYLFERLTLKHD
#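 Steps: apoferritin (10 uM) was premixed with half-saturated 1-AMA in PBS, compounds were pin-transferred, plates stood 10 min at room temperature, fluorescence was read at 380/535 nm, and curves were fitted with a Hill equation.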
# Epigenetic reg: derepresses silenced GFP reporter in murine cells; murine LDR cells, GFP reporter derepression, 30 h; Potency, µM (top dose mostly 53.9 µM), inactives show top-dose GFP activation, most hits filed as activators; hit rate 0.2% among 280,000; AID 1865; further: % of control where 0% means no effect; nearly all actives have a fitted effect of over 60% in size
#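 In this reporter-derepression format, murine cells bearing a silenced integrated CMV-GFP locus incubate with test compound (30 h, 37 C), then are washed and imaged; fluorescent objects of 20–120 um count as induced cells.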
# HTT aggregate: inhibitors of mutant huntingtin aggregate formation in PC12 cells; PC12 HttQ103-GFP aggregates, Acumen cytometry, 40 h; Potency, µM (titrated, usually from 46.1 µM), inactives show top-dose activity change, negative = inhibition, hits mostly inhibitors; hit rate 1.1% among 220,000; AID 1688; further: on the % scale 0 is the no-effect control and ±100 the full control effect; nearly all actives have a fitted effect of over 60% in size
#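 Aggregates are detected as GFP objects 1–25 µm with signal 6 STDEV over background in lysates of induced PC12 cells. These carry Huntingtin exon 1 with 103 glutamines fused to GFP under an ecdysone promoter; compounds titrated.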
# PTAP TSG101 blk: blocks PTAP/TSG101 interaction to inhibit HIV-1 budding. 340,000 tested, under 10 active. Fluorescence polarization, FITC-PTAP peptide / Tsg101 binding. AID 493005. Potency, µM (series often up to 115 µM), inactives show at the highest dose activity change, negative = inhibition, usual class: inhibitors. Q99816; active means well fitted inhibition curve with a large enough effect in the main read-out, with a control signal flat, not every such curve was filed as active; inconclusive means small, poorly fitted or top-dose-only effect, or effect the other way, or a change in a side signal; inactive means no such curve, though single readings can be large or run the other way; further: % of control where 0% means no effect
# Target sequence (Q99816 whole entry, looked up): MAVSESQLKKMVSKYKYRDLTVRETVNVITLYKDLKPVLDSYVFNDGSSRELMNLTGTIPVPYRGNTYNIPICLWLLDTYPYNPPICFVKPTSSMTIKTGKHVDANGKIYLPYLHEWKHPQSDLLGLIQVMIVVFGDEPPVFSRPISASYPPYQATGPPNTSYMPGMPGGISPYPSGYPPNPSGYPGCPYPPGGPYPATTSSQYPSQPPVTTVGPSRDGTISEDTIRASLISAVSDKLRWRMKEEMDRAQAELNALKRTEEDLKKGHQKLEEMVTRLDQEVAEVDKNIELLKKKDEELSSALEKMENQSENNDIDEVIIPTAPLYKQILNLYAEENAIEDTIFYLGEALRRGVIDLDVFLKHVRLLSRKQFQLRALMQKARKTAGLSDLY
#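 Fluorescence polarization binding of Tsg101 binding domain (10 uM final) to FITC-labeled PTAP peptide (50 nM final) in HEPES pH 7.5 buffer with NaCl, Tween 20, EDTA, TCEP. Compounds added before peptide; binding 20 min at RT.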
# HTT cytoprotect: cytoprotection in Huntington HTT-Q103 PC12 cell model; PC12 HTT-Q103 induced, cytoprotection, ATP luminescence, 40 h; Potency, µM (titrated, usually from 56.4 µM), for the others: cytoprotection (ATP increase), hits mostly activators; hit rate 0.14% among 230,000; AID 1471; further: % of control where 0% means no effect; nearly all actives have a fitted effect of over 45% in size
#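 Rat PC12, Q103 Htt exon1-GFP fusion, ecdysone promoter; tebufenozide inducer 100 nM final; compound titration; qHTS, 1500 cells/well; ATPlite luminescent read.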
# The depositor's hits bear a star; ? = inconclusive; . = no result shown; ! = repeats disagree; [ ] = another dose, or the depositor's remark. Only a selection was taken, and hits are over-represented in it overall. Unless noted, the call rests on the fitted dose curve; in most records, active means well fitted curve in the direction sought with a large enough effect; inconclusive means small, poorly fitted or top-dose-only effect, or another doubt; inactive means no such curve, though single readings can be large; an effect the other way counts as inactive or inconclusive. Potency means the concentration at half of the fitted maximal effect.
SMILES,PINK1 expr mod,Apoferritin bind,Epigenetic reg,HTT aggregate,PTAP TSG101 blk,HTT cytoprotect
CC1CN(S(=O)(=O)c2ccc(C(=O)Nc3nnc(-c4ccc5c(c4)CCCC5)o3)cc2)CC(C)O1 (centres undefined),2%,-7%,7%,3.5µM*,-4%,-107%
Oc1ccccc1C1CC(c2cccs2)=NC(c2cccc(Br)c2)N1 (centres undefined),0%,?,4%,11µM*,-3%,-47%
O=[N+]([O-])c1ccc(O/N=[N+](\[O-])N2CCCC2)c([N+](=O)[O-])c1,0%,.,.,.,.,.
Cc1c(NC(=O)NC(=O)c2ccc(F)cc2)c(=O)n(-c2ccccc2)n1C,0%,-7%,1%,1%,-1%,-14%
COc1ccc2cc3c(N)nn(C(=O)Cc4ccc(Cl)cc4)c3nc2c1,0%,-6%,3%,7.9µM*,-4%,15%
COc1cccc(/C=N/Nc2ncnc3scc(-c4ccccc4)c23)c1O,-5%,4%,-8%,8.9µM*,1%,.
CCC(C)Cn1c(C)nc2ccccc21 (centres undefined),0%,-11%,-2%,20µM*,-1%,-31%
Cc1[nH]nc2ncc(C(=O)c3ccccc3O)cc12,-1%,-16%,-1%,6.3µM*,-6%,20µM*
O=C(O)c1nnsc1-c1ccc(-c2snnc2C(=O)O)cc1,.,.,.,.,.,1%[10 µM]
N#Cc1ccc(NC(=O)COC(=O)CNC(=O)C2CCCCC2)cc1,0%,8.9µM*,0%,0%[9.22 µM],-6%,9%
C=CCc1cccc(/C=N/NC(=O)C(C)Nc2cccc(C)c2)c1O (centres undefined),16%,?,-3%,11µM*,-3%,-128%
Nc1nc(NCc2ccc(F)cc2)c2[nH]cnc2n1,0%,.,.,.,.,.
Cc1nc2c(=O)n(C)c(=O)n(C)c2nc1Cl,-3%,-6%,?,10µM*,-1%,-90%[10 µM]
COc1cc(OC)c(OC)cc1/C=C/c1nccc2ccccc12,11%,.,.,.,.,.
CC[n+]1c(/C=C2\Sc3ccccc3N2C)ccc2cccc(C)c21,0%,?,?,1µM*,19%,-88%[10 µM]
O=C1N/C(=N\N=C\c2ccc3ncccc3c2)SC1Cc1ccc(SC(F)F)cc1 (centres undefined),-7%[38.3 µM],-12%,2%,32%,-4%,-46%
COc1cccc(CN(C(=O)Cc2c[nH]c3ccccc23)C(C(=O)NC2CCCCC2)c2ccc(C)o2)c1 (centres undefined),0%,-3%,-1%,13µM*,-2%,2%[10 µM]
C/C(=C\c1ccco1)C1C(C#N)=C(N)Oc2n[nH]c(-c3ccc(C)cc3)c21 (centres undefined),?,?,0%,27%,-7%,3.5µM*
COc1ccc(/C=C/C(=O)Nc2ccc3nc(N4CCC(C)CC4)cc(C)c3c2)cc1,15%,-11%,22µM*,.,.,.
O=C(NCc1ccc2c(c1)OCO2)c1ccc(N2C(=O)C3CCCCC3C2=O)cc1 (centres undefined),3%,8.9µM*,0%,2%,-2%,2%
O=C(c1n[nH]c2c1CCCC2)N1CCOc2ccc(C(O)C3CCCCC3)cc2C1 (centres undefined),2%,.,.,.,.,.
COc1ccccc1OS(=O)(=O)c1ccc(NC(C)=O)cc1,0%,-2%,0%,?,-2%,-27%
CCOc1ccc(/C=C/c2nc(C#N)c(N3CCC(C)CC3)o2)cc1,11%,600%,?,.,.,.
Cc1sc2ncn(CCC(=O)O)c(=O)c2c1C,1%,-9%,-3%,-1%[9.22 µM],-6%,3%
c1ccc(-c2csc3ncnc(NCC4COc5ccccc5O4)c23)cc1 (centres undefined),4%,-10%,-4%,8.9µM*,-3%,17%[10 µM]
SMILES,PINK1 expr mod,Apoferritin bind,Epigenetic reg,HTT aggregate,PTAP TSG101 blk,HTT cytoprotect
COc1ccc(C)cc1NC(=O)c1ccccc1NS(=O)(=O)c1ccc(Cl)s1,?,-17%,1%,4.5µM*,-5%,-71%
CC(C)(C)CC(C)(C)c1ccc(OCCOCC[N+](C)(C)Cc2ccccc2)cc1,0%,?,0%,28µM*,-1%,-227%
CC(C)NS(=O)(=O)c1ccc(OCC(=O)N2CCN(c3ccccc3)CC2)cc1,1%,-5%,-3%,-1%[9.22 µM],1%,4%[10 µM]
Cc1ccc(C)c(-c2ccc(=O)n(Cc3c(F)cccc3Cl)n2)c1,13%,45µM*!,4%,.,-10%,.
CO/N=C/c1ccc(N2CCN(C(=O)c3ccc(F)cc3)CC2)c([N+](=O)[O-])c1,5%[38.3 µM],-14%,0%,13µM*,-4%,8%[10 µM]
COc1ccc2cc3c(N)nn(C(=O)c4ccc(F)cc4)c3nc2c1,-1%,2%,-1%,2.8µM*,-1%,-10%[10 µM]
C=CCc1cccc2cc(C(=O)NCc3cccnc3)c(=O)oc12,.,3%,1%,4%,-7%,3%[1.9 µM]
CCC1(C2CCN(C(=O)c3cc4ccccc4o3)CC2)NC(=O)N(CCc2scnc2C)C1=O (centres undefined),-1%,.,.,.,.,.
O=P(c1ccccc1)(c1ccccc1)c1nc(-c2ccccc2)oc1NCc1ccccc1,3%,-4%,1%,11µM*,-9%,-14%
O=C(Cc1ccc(Cl)cc1)Nc1ncc([N+](=O)[O-])s1,?,-16%,0%,?,0%,-73%
COc1ccc2cc3c(N)nn(C(=O)c4ccc(OC)c(OC)c4)c3nc2c1,6%,13%,-1%,.,.,.
CS(=O)(=O)c1ncc(Cl)c(C(=O)Nc2ccc(N3CCOCC3)cc2)n1,.,-3%,1%,11µM*,-9%,-22%[10 µM]
C=CCc1cccc(/C=N/NC(=O)CNc2cccc3ccccc23)c1O,4%,?,-3%,25%,-5%,-13%[10 µM]
O=C(NCCc1ccccn1)C1CC12CCN(C(=O)c1ccccc1Cl)CC2 (centres undefined),0%,.,.,.,.,.
O=C(Nc1cc(Cl)ccc1O)c1snnc1-c1ccccc1,11µM*,-22%,1%,16µM*,-5%,-67%
O=C1OCc2cc(NS(=O)(=O)c3cccs3)ccc21,5%[38.3 µM],-3%,0%,10%,-5%,-9%[0.074 µM]
O=C(Nc1ccc(F)cc1F)c1ccc(-n2cnc3cccnc32)cc1,0%,-11%,-1%,.,.,.
CC(C)Cc1cc(C(=O)NCC2Cc3cc(F)cc(-c4ccccn4)c3O2)no1 (centres undefined),0%,.,.,.,.,.
Cc1cnc(-n2ncc(C(=O)N[C@H]3CCCCNC3=O)c2C2CC2)nc1-c1cccs1,1%,.,.,.,.,.
O=C(O)/C=C/C(=O)NC1CCCCC1,-2%,0%,-1%,3.5µM*,-2%,-58%[10 µM]
Oc1ccc(Cc2ccccc2)c2cccnc12,4%,.,.,.,-3%,.
CCN(CC)Cc1c(O)ccc2occ(C(=O)c3ccc(OC)cc3)c12,2%,9%,-1%,-7%,0%,16%[10 µM]
Cc1ccc(-c2ccc(C(=O)Nc3cccc(F)c3)o2)c2ccccc12,2%,-4%,?,22µM*,0%,.
COc1ccc(CC(=O)OCC(=O)NCc2ccc(Cl)cc2)cc1,3%,-14%,0%,-5%,36%,-26%

# Assay outcomes as filed in PubChem.
